High-throughput results deposited in PubChem by National Center for Advancing Translational Sciences (NCATS).
Compounds with a hit are over-represented: about 14% of the library has one in this group of screens.
HCV inhibitor = inhibitors of hepatitis C virus infection; Huh7.5.1 HCVcc-Cre infection, luciferase reporter, 44 h; Potency, µM (series often up to 41.8 µM), inactives show at the highest dose activity change, negative = inhibition, usual class: inhibitors; 340,000 compounds, 3.4% hits; also: potency is read from the fitted curve at half-maximal effect
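HCVcc-Cre virus at an moi near 0.5 was added right after compound to cells cultured 4 h from seeding (1,000 cells/well). Luciferase activity was determined 44 h later, 15 min after substrate addition at RT.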
HCMV inh = human cytomegalovirus inhibition | AID 1259415 | activity change, negative = inhibition, % at 57.5 µM | 410,000 compounds, 4.5% hits | HFF cells, HCMV-luciferase reporter, 72 h; hits give low values; in the data active = activity change below about -60%; inconclusive = no clear call, values can overlap the other calls; inactive = above about -39%
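Compounds were evaluated in HFFs infected with an HCMV luciferase reporter virus (MOI 1 PFU/cell). Luciferase in lysates collected 72 h post infection served as the replication measure.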
Marburg entry inh = blocks Marburg virus binding to or entry into cells | Marburg virus pseudotyped entry inhibition, cell reporter | Potency, µM (doses to about 37.8 µM), for the others: at the top dose activity change, negative = inhibition, actives largely listed as inhibitors | 300,000 compounds, 1.8% hits | AID 540276; calls by dose curve; tested in HEK293 cells; also: potency is read from the fitted curve at half-maximal effect
Pf growth 48h = P. falciparum growth inhibition at 48 hours (one generation). AID 504832. Potency, µM (titrated, usually from 28.7 µM), for the others: at the top dose activity change, negative = inhibition, usual class: inhibitors. 310,000 compounds, 5.9% hits. P. falciparum luciferase growth in erythrocytes, 48 h; also: potency is read from the fitted curve at half-maximal effect
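Compounds are pin-transferred into medium, infected erythrocytes (2% hematocrit, 0.1% parasitemia final) are added, and plates sit one parasite generation at 37 C in 5% CO2. Detection reagent is then added and luminescence measured.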
Pf growth 96h = P. falciparum growth inhibition at 96 hour, primary screen for plastid delayed-death inhibitors. P. falciparum luciferase reporter growth, 96 h. Potency, µM (titrated, usually from 28.7 µM), for inactives: at the top dose activity change, negative = inhibition, most hits filed as inhibitors. 320,000 compounds, 6.9% hits; also: potency is read from the fitted curve at half-maximal effect
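P. falciparum expressing integrated firefly luciferase, in erythrocytes at 2% hematocrit, 0.05% parasitemia, incubated with compounds 96 h at 37 C, 5% CO2. Growth inhibition read as loss of luminescence; two-generation exposure targets delayed-death apicoplast inhibitors.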
Lassa entry inh = inhibitors of Lassa virus binding or cell entry; Lassa virus pseudotype entry inhibition, cell reporter; Potency, µM (titrated, usually from 37.9 µM), for inactives: at the top dose activity change, negative = inhibition, hits mostly inhibitors; 300,000 compounds, 1.2% hits; AID 540256; calls by dose curve; tested in HEK293 cells; also: potency is read from the fitted curve at half-maximal effect; nearly all actives have a fitted effect of over 50% in size
* hit, by the source's call; ? = inconclusive; . = no result shown; ! = not active in a repeat; [ ] = remark or other dose. Unless noted, calls follow the shape of the dose curve; as a rule, active = well fitted inhibition curve with a large enough effect; inconclusive = small, poorly fitted or top-dose-only effect, or another doubt; inactive = no such curve, though single readings can be large or run the other way. % is scaled to controls: 0 for no effect and ±100 for the full control effect.

SMILES | HCV inhibitor | HCMV inh | Marburg entry inh | Pf growth 48h | Pf growth 96h | Lassa entry inh
Cc1cc(NC2CCCC2)n2ncc(-c3ccccc3)c2n1 | ? | -90* | ? | 32% | -77% | ?
c1ccc(-c2cc3ccccc3nc2N2CCCC2)cc1 | ? | -61* | -1% | ? | -12% | 3%
CCS(=O)(=O)c1ccc(C=NNc2nc3ccccc3o2)cc1 | -13% | 45 | ? | . | . | ?
CN1CCN(S(=O)(=O)c2ccc(Cc3ccc(S(=O)(=O)N4CCN(C)CC4)cc3)cc2)CC1 | -4% | -29 | ? | ? | 12µM* | ?
CCOc1ccc2oc(C(=O)N(CC)CC(=O)Nc3c(F)cccc3F)c(C)c2c1 | ? | -11 | -16% | ? | ? | -12%
CCCCCCCC(=O)NNC(=O)Cc1ccccc1 | -1% | -13 | -13% | 26% | 54% | -10%
CCOC(=O)N1CCC(N(CCN(C)C)C(=S)Nc2cccc(OC)c2)CC1 | -3% | 0 | 10%[46.1 µM] | -5% | 7.4µM* | -16%[46.1 µM]
CSc1ncc(Cl)c(C(=O)Nc2ccccc2Cl)n1 | 1% | 9 | 16% | 22% | 56% | 7%
CCC(=O)N1CCc2cc(CNS(=O)(=O)c3c(C)cc(C)cc3C)ccc21 | . | -35 | . | . | . | -12%[46.1 µM]
CCC(CC)NCc1ccc2c(c1)c1ccccc1n2CC | 13µM* | -33 | ? | ? | ? | ?
O=C(CCCc1nc(-c2ccc(Cl)cc2)no1)NC1CCCCC1 | 7.1µM* | 1 | ? | 11% | 8% | ?
CC(C)NC(=O)Cn1ncn2c(cc3cc(F)ccc32)c1=O | . | 5 | -14%[46.1 µM] | . | . | .
O=C(O)CC1NC(=S)N(Cc2ccccc2)C1=O (stereo not drawn) | . | 23 | . | . | . | .
CCCNC(=O)C1(C)CCN(C(=O)c2cc(C(C)(C)C)nn2C)C1 (stereo not drawn) | . | 15 | . | . | . | .
O=C(C[C@@H]1C/C=C\CC[C@@H](Cc2ccc(F)cc2)C(=O)OC[C@@H](Cc2ccccc2)NC1=O)NCCO | ? | 3 | . | . | . | .
FC(F)(F)c1cccc(CNC(=S)Nc2ccccc2)c1 | -4% | -72* | -17%[46.1 µM] | ? | ? | 0%
COc1ccc(NC(=O)COC(=O)c2ccc(-n3cnnn3)cc2)c([N+](=O)[O-])c1 | 21% | -27 | . | -5% | 31% | .
Cn1c2ccccc2c(=O)c2ccc(NCc3ccc4c(c3)OCO4)cc21 | ? | -18 | . | . | . | .
O=C(NCCCCO)c1c(-c2ccccc2)oc2c1C(OCCCCCO)CCC2 (stereo not drawn) | . | 21 | . | . | . | .
COc1cc(/C=C/c2nc3ccccc3c(=O)n2-c2ccccc2O)ccc1O | ? | -83* | ? | 9.3µM* | 9.3µM* | ?
COc1cc(OC)c(NC(=O)c2ccc(F)cc2)cc1Cl | -28% | -39 | -20%[46.1 µM] | 0% | 28% | 16%
O=C(Cn1c(=O)nc(-c2ccccc2F)c2cc(Cl)ccc21)NCCCc1ccccc1 | . | 0 | ? | . | . | ?
O=C(c1ccc(CNS(=O)(=O)c2ccccc2)cc1)N1CCN(Cc2ccccc2)CC1 | 11µM* | -76* | ? | -20% | . | ?
O=C(NC1(C(F)(F)F)C(=O)Nc2c1c(=O)[nH]c(=O)n2CCc1ccccc1)c1ccc(Cl)cc1Cl (stereo not drawn) | . | 14 | ? | . | . | 19%[46.1 µM]
CC(C)(C)C(=O)NNc1nc(-c2ccccc2)c2cc(Br)ccc2n1 | ? | -35 | ? | 21% | -2% | -18%
SMILES | HCV inhibitor | HCMV inh | Marburg entry inh | Pf growth 48h | Pf growth 96h | Lassa entry inh
CCCC(=O)NC(=S)Nc1ccc(S(=O)(=O)Nc2ccc(OCC)cc2)cc1 | -17% | -29 | ? | ? | ? | -2%
Cn1nc(C(C)(C)C)c([N+](=O)[O-])c1C(=O)Nc1ccc(Br)cc1 | 13µM* | -39 | . | ? | ? | .
O=C1c2c(-c3ccc(Br)cc3)noc2CCN1Cc1cn(-c2ccc(Cl)cc2)nn1 | . | -27 | . | . | . | .
Cc1ccc(OCCCCNC2CCCCC2)c(C)c1 | 13µM* | -37 | 7.3µM* | ? | 0% | ?
Cc1cc2nc(-c3cccc(Br)c3)c(CC(C)(C)C)n2c(C)c1Br | . | -4 | . | . | . | .
COc1ccc2c(c1)[C@@]1(OCCC=C[C@@H]1C)C(=O)N2CC1CC1 | . | . | -7%[14.2 µM] | . | . | .
C=C[C@@H]1c2c(F)cccc2N(S(=O)(=O)c2ccc(C)cc2)[C@H](c2ccc(C(=O)OC)cc2)C1(C#N)C#N | -14% | -36 | . | 4.1µM* | 12µM* | .
COc1ccc(C(CCN2CCCC2)c2c(OC)cc(OC)c3c(-c4ccccc4)cc(=O)oc23)cc1 (stereo not drawn) | -4% | -23 | . | 12µM* | 12µM* | .
O=C(Nc1ccccc1)N1CCCN(c2ccc(C(F)(F)F)cc2[N+](=O)[O-])CC1 | -18% | 5 | 16%[14.2 µM] | 13µM* | 10µM* | -24%
COc1cccc(CN(C(=O)/C=C/c2ccco2)C2CCS(=O)(=O)C2)c1 (stereo not drawn) | 5% | ? | 20%[46.1 µM] | 6% | ? | 0%[46.1 µM]
S=C(Nc1ccc(Cc2ccncc2)cc1)Nc1cccc(Cl)c1 | -9% | -24 | 10%[46.1 µM] | 16% | 13µM* | -1%
Cc1cc(Cl)n2nc(C)c(-c3ccc(Cl)cc3)c2n1 | ? | -7 | ? | 4% | ? | 16µM*
Cc1c(C(=O)Nc2ccc(C(C)C)cc2)sc2nc3n(c(=O)c12)CCC3 | . | ? | . | . | . | 0%[46.1 µM]
Cc1ccc(Sc2nnc(Cc3ccccc3)c3ccccc23)cc1 | -4% | -88* | ? | ? | ? | 0%
COC(=O)c1ccc(C23CC4(C2)[C@H](CN(C)[C@@H]4c2ccccc2)C3c2ccc(C(F)(F)F)cc2)cc1 (stereo partly drawn) | 38% | 188 | . | 10µM* | ? | .
